# Assay results published in the supplement of paper PMC10849652.
# Targets with a hit are over-represented here; the source holds about 8,800 in all. About 0.5% of all pairs of compound and target were hits.
# Compound: c1ccc([C@@H]2C[C@H]2NC2CCNCC2)cc1
# Assay: log2 fold change, soluble protein after heating vs DMSO (PISA); higher = thermal stabilisation; K562 lysate, 10 uM; active = over 0.2 and 3.5 SD of the protein, either way, in both replicates (recomputed)
# Procedure, shortened: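 K562 pellets were dounce-homogenised in PBS pH 7.4 with 1 mM MgCl2, and the crude extract at 1 mg/mL protein was treated with 10 μM compound for 30 min. Aliquots were heated for 3 min across 48°C-58°C, pooled, and brought to 0.5% NP-40 at 4°C; soluble protein was the supernatant after 21,000xg for 90 min. Soluble protein was quantified by TMTpro 16plex LC-MS/MS with channel sums equalised, and reported as log2 fold change in thermal stability against DMSO controls, with values from duplicates.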
# Chain of UniProt O95718 (O95718 whole entry, looked up): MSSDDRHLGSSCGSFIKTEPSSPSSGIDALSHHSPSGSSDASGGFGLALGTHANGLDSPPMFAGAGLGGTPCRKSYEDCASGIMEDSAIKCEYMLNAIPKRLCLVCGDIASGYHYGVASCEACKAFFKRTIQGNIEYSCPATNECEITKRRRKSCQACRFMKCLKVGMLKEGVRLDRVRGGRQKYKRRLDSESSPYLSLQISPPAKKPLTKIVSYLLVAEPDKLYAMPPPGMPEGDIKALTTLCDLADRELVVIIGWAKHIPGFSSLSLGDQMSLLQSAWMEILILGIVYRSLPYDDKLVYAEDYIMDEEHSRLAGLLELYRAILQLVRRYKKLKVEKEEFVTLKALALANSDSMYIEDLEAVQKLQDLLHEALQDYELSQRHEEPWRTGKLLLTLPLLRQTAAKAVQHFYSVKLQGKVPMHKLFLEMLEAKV
# Chain of UniProt P02774 (P02774 whole entry, looked up): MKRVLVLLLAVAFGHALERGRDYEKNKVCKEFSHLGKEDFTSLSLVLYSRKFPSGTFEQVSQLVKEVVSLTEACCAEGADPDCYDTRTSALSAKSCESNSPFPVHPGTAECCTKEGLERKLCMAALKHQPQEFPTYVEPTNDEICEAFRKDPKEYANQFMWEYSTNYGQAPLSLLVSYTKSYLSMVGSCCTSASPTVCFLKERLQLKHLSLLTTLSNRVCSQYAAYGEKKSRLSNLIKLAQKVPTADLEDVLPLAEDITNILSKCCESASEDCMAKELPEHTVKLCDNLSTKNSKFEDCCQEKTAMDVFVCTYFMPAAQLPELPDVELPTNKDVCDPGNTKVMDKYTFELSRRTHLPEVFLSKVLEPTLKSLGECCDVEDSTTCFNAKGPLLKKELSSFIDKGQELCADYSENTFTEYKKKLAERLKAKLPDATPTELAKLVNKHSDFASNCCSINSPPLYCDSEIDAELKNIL
# Chain of UniProt P35916 (P35916 whole entry, looked up): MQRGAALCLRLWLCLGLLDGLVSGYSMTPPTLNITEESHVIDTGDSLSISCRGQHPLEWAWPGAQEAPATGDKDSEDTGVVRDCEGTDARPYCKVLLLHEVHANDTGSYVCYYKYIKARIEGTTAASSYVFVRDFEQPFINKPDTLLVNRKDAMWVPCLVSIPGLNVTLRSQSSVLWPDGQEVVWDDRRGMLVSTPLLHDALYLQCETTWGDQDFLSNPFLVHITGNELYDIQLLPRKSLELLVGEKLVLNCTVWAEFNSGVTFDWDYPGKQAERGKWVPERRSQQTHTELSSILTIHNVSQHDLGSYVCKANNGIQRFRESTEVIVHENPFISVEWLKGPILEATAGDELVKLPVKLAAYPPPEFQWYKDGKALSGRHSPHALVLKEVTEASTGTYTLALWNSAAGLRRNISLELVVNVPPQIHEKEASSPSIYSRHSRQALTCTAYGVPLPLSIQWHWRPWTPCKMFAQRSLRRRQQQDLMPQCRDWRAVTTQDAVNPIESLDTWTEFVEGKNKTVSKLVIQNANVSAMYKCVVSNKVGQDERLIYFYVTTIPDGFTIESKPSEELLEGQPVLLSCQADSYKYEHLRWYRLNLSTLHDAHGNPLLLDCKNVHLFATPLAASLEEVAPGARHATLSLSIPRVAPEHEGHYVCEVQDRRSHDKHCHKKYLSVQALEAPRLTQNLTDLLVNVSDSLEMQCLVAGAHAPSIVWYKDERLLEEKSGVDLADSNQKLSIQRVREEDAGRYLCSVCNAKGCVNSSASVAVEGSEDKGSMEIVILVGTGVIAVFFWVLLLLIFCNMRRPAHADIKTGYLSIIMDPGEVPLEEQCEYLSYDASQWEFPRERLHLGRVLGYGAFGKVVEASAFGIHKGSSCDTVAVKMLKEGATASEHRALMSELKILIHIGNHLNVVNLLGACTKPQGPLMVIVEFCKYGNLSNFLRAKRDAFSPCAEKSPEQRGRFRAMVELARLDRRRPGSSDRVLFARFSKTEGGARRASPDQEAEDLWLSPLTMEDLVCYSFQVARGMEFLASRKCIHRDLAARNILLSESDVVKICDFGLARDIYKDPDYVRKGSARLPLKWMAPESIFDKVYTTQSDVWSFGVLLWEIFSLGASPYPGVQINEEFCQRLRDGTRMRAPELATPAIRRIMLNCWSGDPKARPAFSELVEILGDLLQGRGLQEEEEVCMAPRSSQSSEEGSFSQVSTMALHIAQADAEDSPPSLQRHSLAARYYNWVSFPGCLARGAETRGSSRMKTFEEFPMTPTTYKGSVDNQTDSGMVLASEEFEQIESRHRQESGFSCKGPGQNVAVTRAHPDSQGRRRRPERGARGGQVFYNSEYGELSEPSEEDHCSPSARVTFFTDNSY
# Chain of UniProt P26378 (P26378 whole entry, looked up): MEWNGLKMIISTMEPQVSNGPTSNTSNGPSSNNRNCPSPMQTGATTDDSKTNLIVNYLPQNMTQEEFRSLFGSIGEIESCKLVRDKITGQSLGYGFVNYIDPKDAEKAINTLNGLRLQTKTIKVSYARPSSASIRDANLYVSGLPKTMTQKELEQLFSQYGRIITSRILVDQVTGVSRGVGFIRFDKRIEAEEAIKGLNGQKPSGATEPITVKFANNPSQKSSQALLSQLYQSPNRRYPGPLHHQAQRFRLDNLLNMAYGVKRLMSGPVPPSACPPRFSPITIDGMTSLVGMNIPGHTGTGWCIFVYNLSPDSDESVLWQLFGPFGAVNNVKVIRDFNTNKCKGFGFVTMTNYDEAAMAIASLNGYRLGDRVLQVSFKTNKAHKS
# Chain of UniProt Q9BQI3 (Q9BQI3 whole entry, looked up): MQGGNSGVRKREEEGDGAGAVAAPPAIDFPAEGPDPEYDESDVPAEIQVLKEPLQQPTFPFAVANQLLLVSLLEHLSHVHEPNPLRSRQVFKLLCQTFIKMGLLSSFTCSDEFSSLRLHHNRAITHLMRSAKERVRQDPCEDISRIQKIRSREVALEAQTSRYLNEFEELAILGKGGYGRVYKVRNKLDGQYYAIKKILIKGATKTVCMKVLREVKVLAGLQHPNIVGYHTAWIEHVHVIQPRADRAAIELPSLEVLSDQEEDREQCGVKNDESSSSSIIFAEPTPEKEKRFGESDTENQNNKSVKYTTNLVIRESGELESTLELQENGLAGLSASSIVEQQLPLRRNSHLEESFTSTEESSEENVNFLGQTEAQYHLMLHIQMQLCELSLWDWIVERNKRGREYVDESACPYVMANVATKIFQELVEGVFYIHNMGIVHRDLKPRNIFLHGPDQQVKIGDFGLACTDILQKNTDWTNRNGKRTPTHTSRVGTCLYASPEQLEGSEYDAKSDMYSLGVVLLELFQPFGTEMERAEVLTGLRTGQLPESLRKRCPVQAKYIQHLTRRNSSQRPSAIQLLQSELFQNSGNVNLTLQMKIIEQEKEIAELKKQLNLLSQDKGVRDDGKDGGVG
# Chain of UniProt Q9HCG7 (Q9HCG7 whole entry, looked up): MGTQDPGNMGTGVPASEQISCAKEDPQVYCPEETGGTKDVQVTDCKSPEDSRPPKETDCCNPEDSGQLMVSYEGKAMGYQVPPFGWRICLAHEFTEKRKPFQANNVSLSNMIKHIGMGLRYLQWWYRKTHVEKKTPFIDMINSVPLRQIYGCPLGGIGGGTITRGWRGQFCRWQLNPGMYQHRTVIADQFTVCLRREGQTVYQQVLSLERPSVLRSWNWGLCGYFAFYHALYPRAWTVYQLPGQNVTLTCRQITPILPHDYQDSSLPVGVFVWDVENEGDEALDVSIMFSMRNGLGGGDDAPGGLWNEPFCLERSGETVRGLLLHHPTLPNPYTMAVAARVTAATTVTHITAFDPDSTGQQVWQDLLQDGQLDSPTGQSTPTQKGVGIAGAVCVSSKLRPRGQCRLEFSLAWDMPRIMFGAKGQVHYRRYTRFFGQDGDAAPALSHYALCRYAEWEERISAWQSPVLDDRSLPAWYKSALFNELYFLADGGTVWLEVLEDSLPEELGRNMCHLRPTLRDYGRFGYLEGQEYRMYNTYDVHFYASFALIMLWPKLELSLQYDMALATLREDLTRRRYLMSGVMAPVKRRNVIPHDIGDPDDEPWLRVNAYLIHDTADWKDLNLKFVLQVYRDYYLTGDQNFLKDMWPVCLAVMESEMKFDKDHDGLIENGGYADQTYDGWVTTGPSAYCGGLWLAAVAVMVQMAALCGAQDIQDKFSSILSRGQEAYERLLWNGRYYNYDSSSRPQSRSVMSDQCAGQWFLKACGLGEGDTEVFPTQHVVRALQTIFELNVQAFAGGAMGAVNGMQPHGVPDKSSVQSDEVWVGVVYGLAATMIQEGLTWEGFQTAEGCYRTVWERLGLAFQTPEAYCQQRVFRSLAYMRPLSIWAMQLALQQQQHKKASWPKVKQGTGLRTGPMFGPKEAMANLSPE
# Chain of UniProt Q8N5C7 (Q8N5C7 whole entry, looked up): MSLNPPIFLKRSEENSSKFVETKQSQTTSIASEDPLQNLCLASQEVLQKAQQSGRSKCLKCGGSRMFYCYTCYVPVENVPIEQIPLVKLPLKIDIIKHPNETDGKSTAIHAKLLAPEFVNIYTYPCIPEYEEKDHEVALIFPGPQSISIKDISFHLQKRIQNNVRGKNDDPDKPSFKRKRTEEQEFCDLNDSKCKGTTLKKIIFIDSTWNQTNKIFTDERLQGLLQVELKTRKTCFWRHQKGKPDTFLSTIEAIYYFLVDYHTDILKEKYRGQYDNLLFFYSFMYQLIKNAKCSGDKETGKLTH
# Chain of UniProt P0C2W1 (P0C2W1 whole entry, looked up): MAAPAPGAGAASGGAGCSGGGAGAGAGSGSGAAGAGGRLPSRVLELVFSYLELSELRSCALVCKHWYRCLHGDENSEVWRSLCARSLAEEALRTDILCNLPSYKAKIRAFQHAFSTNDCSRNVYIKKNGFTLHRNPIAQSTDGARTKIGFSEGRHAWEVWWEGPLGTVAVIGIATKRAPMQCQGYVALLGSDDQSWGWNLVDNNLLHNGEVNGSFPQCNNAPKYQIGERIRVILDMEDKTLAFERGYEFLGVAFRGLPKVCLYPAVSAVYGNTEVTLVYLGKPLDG
# Chain of UniProt P28676 (P28676 whole entry, looked up): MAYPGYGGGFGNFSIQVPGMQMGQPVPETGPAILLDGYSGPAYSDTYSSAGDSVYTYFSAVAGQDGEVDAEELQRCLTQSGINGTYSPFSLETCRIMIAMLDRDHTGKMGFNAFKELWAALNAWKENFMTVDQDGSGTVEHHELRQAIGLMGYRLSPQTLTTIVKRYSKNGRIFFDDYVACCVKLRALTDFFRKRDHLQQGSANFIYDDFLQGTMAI
row,Target,log2 fold change
1,EVI5L isoform 2 (UniProt Q96CN4),0.036 (inactive)
2,GBA2 (UniProt Q9HCG7),-0.057 (inactive)
3,EHHADH (UniProt Q08426),0.031 (inactive)
4,EID1 (UniProt Q9Y6B2),-0.022 (inactive)
5,GART (UniProt C9JZG2),-0.366 (inactive)
6,EPN2 (UniProt I3L356),-0.235 (inactive)
7,ELAVL4 (UniProt P26378),0.095 (inactive)
8,FNDC3A (UniProt Q9Y2H6),-0.136 (inactive)
9,FOXJ2 (UniProt Q9P0K8),0.039 (inactive)
10,DYRK1A isoform 2 (UniProt Q13627),-0.339 (inactive)
11,EPS8L2 (UniProt Q9H6S3),0.037 (inactive)
12,FBXO45 (UniProt P0C2W1),0.053 (inactive)
13,FAT1 (UniProt Q14517),-0.092 (inactive)
14,DTWD1 (UniProt Q8N5C7),0.095 (inactive)
15,ESRRB isoform 1 (UniProt O95718),0.321 (inactive)
16,ERG28 (UniProt Q9UKR5),0.277 (inactive)
17,FAM204A (UniProt Q9H8W3),-0.035 (inactive)

row,Target,log2 fold change
1,DST isoform 3 (UniProt Q03001),0.586 (inactive)
2,ERCC4 (UniProt Q92889),-0.305 (active)
3,EIF3I (UniProt Q5TFK1),0.059 (inactive)
4,EIF2AK3 (UniProt Q9NZJ5),0.041 (inactive)
5,GABPB1 (UniProt Q06547),0.132 (inactive)
6,GAA (UniProt P10253),-0.024 (inactive)
7,FTSJ1 isoform 2 (UniProt Q9UET6),-0.234 (inactive)
8,EIF2AK1 (UniProt Q9BQI3),-0.041 (inactive)
9,GDE1 (UniProt Q9NZC3),0.394 (inactive)
10,EPB41 isoform 4 (UniProt P11171),0.106 (inactive)
11,GC isoform 3 (UniProt P02774),0.107 (inactive)
12,FAM76B (UniProt Q5HYJ3),-0.099 (inactive)
13,GAMT (UniProt Q14353),0.005 (inactive)
14,FLT4 (UniProt P35916),-0.408 (inactive)
15,FAT2 (UniProt Q9NYQ8),-0.161 (inactive)
16,GCA (UniProt P28676),-0.095 (inactive)
17,G6PD isoform 2 (UniProt P11413),0.075 (inactive)
